Source: the supplement of paper PMC6555819

How the values were obtained:
Assay in all cases: PBM binding z-score (relative to random genomic background probes); higher = stronger binding; sequences stand for … in GC…GCGATTGACAGCGTAGAATGAAGG
[1] = test system: FXR:RXRa (NR concentration 270 nM, RXRa partner concentration 90 nM)
Procedure, shortened: (§1)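 On custom Agilent 4×180K arrays, double-stranded probes with 34-nt variable regions carried direct-repeat seeds, single-nucleotide variants, half-site ablations or random human genomic background. Ligand-free nuclear receptor dimers were applied for 1 h, and binding was read with antibodies against each partner (one per run). Binding z-scores come from regression-normalized fluorescence, with the random background probes as reference.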

[2] = test system: LXRa:RXRa (NR concentration 270 nM, RXRa partner concentration 90 nM)
Procedure, shortened: as §1

[3] = test system: LXRa homodimer (NR concentration 270 nM)
Procedure, shortened: as §1

[4] = test system: LXRb:RXRa (NR concentration 270 nM, RXRa partner concentration 90 nM)
Procedure, shortened: as §1

[5] = test system: LXRb homodimer (NR concentration 270 nM)
Procedure, shortened: as §1

[6] = test system: PPARa:RXRa (NR concentration 270 nM, RXRa partner concentration 90 nM)
Procedure, shortened: as §1

[7] = test system: PPARg:RXRa (NR concentration 180 nM, RXRa partner concentration 90 nM)
Procedure, shortened: as §1

[8] = test system: PPARg:RXRa 270nM:90nM, anti-RXR (NR concentration 270 nM, RXRa partner concentration 90 nM)
Procedure, shortened: as §1

[9] = test system: PPARg:RXRa 30nM:10nM, anti-RXR (NR concentration 30 nM, RXRa partner concentration 10 nM)
Procedure, shortened: as §1

[10] = test system: PPARg:RXRa 90nM:30nM, anti-RXR (NR concentration 90 nM, RXRa partner concentration 30 nM)
Procedure, shortened: as §1

[11] = test system: PPARg:RXRa DBDmut IVT, anti-RXR (DBD mutation: RXRa K156A/R161A, NR concentration 270 nM, RXRa partner concentration 90 nM)
Procedure, shortened: as §1

[12] = test system: PPARg:RXRa IVT, anti-PPARg (NR concentration 270 nM, RXRa partner concentration 90 nM)
Procedure, shortened: as §1

[13] = test system: PPARg DBDmut:RXRa IVT, anti-PPARg (DBD mutation: PPARg1 K132A/R137A, NR concentration 270 nM, RXRa partner concentration 90 nM)
Procedure, shortened: as §1

[14] = test system: PPARg DBDmut IVT, anti-PPARg (DBD mutation: PPARg1 K132A/R137A, NR concentration 270 nM)
Procedure, shortened: as §1

[15] = test system: PPARg homodimer (NR concentration 180 nM)
Procedure, shortened: as §1

[16] = test system: PXR:RXRa (NR concentration 270 nM, RXRa partner concentration 90 nM)
Procedure, shortened: as §1

[17] = test system: PXR homodimer (NR concentration 270 nM)
Procedure, shortened: as §1

[18] = test system: RARa:RXR (NR concentration 270 nM, RXRa partner concentration 90 nM)
Procedure, shortened: as §1

[19] = test system: RARa homodimer (NR concentration 270 nM)
Procedure, shortened: as §1

[20] = test system: RARb:RXRa (NR concentration 270 nM, RXRa partner concentration 90 nM)
Procedure, shortened: as §1

| Sequence | PBM binding z-score [1] | PBM binding z-score [2] | PBM binding z-score [3] | PBM binding z-score [4] | PBM binding z-score [5] | PBM binding z-score [6] | PBM binding z-score [7] | PBM binding z-score [8] | PBM binding z-score [9] | PBM binding z-score [10] | PBM binding z-score [11] | PBM binding z-score [12] | PBM binding z-score [13] | PBM binding z-score [14] | PBM binding z-score [15] | PBM binding z-score [16] | PBM binding z-score [17] | PBM binding z-score [18] | PBM binding z-score [19] | PBM binding z-score [20] |
| --- | --- | --- | --- | --- | --- | --- | --- | --- | --- | --- | --- | --- | --- | --- | --- | --- | --- | --- | --- | --- |
| GCTGCCAGGTCAACTGATGGTCAGCTAAAGCTCG | 4.84 | 3.82 | 0.113 | 2.73 | 0.00556 | 4.4 | 2.42 | 3.09 | 0.281 | 1.61 | 2.71 | 2.73 | 0.45 | -0.276 | 4.33 | 2.76 | -0.337 | 4.22 | -0.0772 | 4.46 |
| CGTCCAAGGTCAAGGTCAGTGACAGAGACTCGAA | 7.96 | 5.86 | 1.34 | 4.71 | 0.819 | 5.76 | 6.3 | 6.48 | 2.85 | 4.82 | 4.03 | 4.87 | 1.18 | -0.455 | 4.7 | 5.25 | 1.84 | 5.72 | 2.23 | 5.75 |
| CCTACTGGGCCAAAAAGGTCACTGATGCCGATAA | 2.83 | 3.29 | 1.36 | 3.63 | -0.14 | 4.64 | 3.78 | 4.35 | 1.79 | 3.78 | 3.78 | 4.39 | -0.138 | -0.0876 | 3.8 | 4.22 | 1.16 | 4.59 | 1.29 | 4.15 |
| ATCGAAAGATCGAAGGTGAGTATACCCACCCGAA | 0.128 | -0.167 | -0.351 | -0.103 | -0.379 | 0.477 | 0.73 | 0.539 | 0.2 | 0.266 | -0.781 | 0.354 | -0.115 | -0.0294 | -0.0886 | 0.0692 | -0.598 | 0.121 | 0.67 | 0.215 |
| AGAACGACGGCAATGAGTTGATAGCACGGGTGGC | -0.823 | -0.86 | -0.973 | -1.01 | -0.907 | -0.728 | 0.71 | -0.672 | -0.309 | -0.536 | -0.438 | -0.402 | -0.484 | -0.862 | -0.865 | -0.631 | -0.242 | -0.819 | -0.419 | -0.448 |
| TATACAGGGGCAAAGGCCAGAGTACGAATGTCGA | 0.799 | 1.07 | 0.0951 | 1.34 | 1.92 | 2.84 | 4.54 | 5.09 | 3.45 | 4.92 | 0.641 | 2.72 | 1.72 | 2.01 | 1.16 | 0.577 | 0.087 | 0.592 | 0.364 | 2.1 |
| CGTCCAAGGTCAGAAGGTCAGTGAAAGCGACGTG | 5.88 | 4.43 | 0.719 | 3.22 | -0.0292 | 5 | 3.62 | 4.51 | 0.861 | 3.11 | 2.28 | 3.06 | 0.15 | -0.646 | 3.82 | 4.48 | 0.822 | 5.89 | 1.32 | 5.45 |
| CGAACTAGGTCATTGACAGGACAGGGAATAGTAA | 4.56 | 2.81 | 0.225 | 1.82 | -0.158 | 4.65 | 7.57 | 6.18 | 4.13 | 5.76 | 8.02 | 8.21 | 2.18 | 1.03 | 1.49 | 1.43 | 0.107 | 2.22 | 0.195 | 3.69 |
| TGAAGGAGGTTATAAGATCAGGGAACGTTGCAAA | 0.559 | 0.855 | -0.0635 | 0.774 | -0.481 | 2.16 | 0.845 | 1.42 | 0.992 | 1.16 | -0.131 | 0.876 | 0.728 | 0.392 | 0.374 | 0.292 | 0.19 | 0.993 | 0.904 | 0.905 |
| CGTCCAATGTCATAGGAGGTCAGTGAAGACAGAT | 3.22 | 4.74 | 1.21 | 2.36 | 0.0659 | 2.66 | 0.938 | 0.958 | 0.0922 | 0.565 | 0.186 | 1.95 | 0.476 | 0.254 | 1.72 | 3.91 | 0.941 | 2.69 | 0.765 | 2.9 |
| TGAGACAGGTGAAGGTAACTCAGGTACGCAGTCG | -0.213 | 1.11 | -0.351 | 0.233 | -0.678 | 0.549 | 0.639 | 0.251 | 0.211 | -0.17 | -0.0775 | 0.991 | 0.178 | -0.801 | 0.0963 | -0.189 | -0.538 | 0.124 | -0.0291 | 0.697 |
| GGAACGAGGGCAGGTTGATAGCAGAGTTTGATGG | 0.204 | 0.00952 | -0.393 | 0.00491 | -0.45 | 0.686 | 0.674 | 0.307 | -0.182 | 0.0591 | 2.17 | 1.68 | -0.931 | -0.47 | 0.542 | 0.273 | 0.636 | 0.164 | 0.17 | 1.87 |
| TCTGCTAGGTCAACGATGGTCAGATAATCTGCTA | 3.65 | 2.85 | 0.0239 | 1.94 | 0.0958 | 3.3 | 2.82 | 3.22 | 2.1 | 2.55 | 4.35 | 4.34 | -0.0109 | 0.256 | 1.82 | 2.15 | -0.779 | 2.44 | -0.13 | 4.26 |
| ACCTACGGGTCAACGAGGTTATAGCACGCGTATA | 6.4 | 4.83 | 0.64 | 3.98 | 0.188 | 5.36 | 4.44 | 4.86 | 1.47 | 3.68 | 1.41 | 2.79 | 0.196 | 0.0693 | 3.53 | 5.22 | 3.27 | 5.3 | 0.837 | 4.05 |
